Avidin bead fluor: compound fluoresces at 488/530 nm on avidin beads; compound fluorescence 488/530 nm, flow cytometry; hits give high values; fluorescence (KMESF) at 10 µM; actives 0.38% (n = 220,000); AID 1775; in the data active = fluorescence above about 47
GSH fluor: GSH bead compound fluorescence profile; GSH beads flow cytometry, compound fluorescence 488/530 nm; hits give high values; fluorescence (KMESF) at 10 µM; actives 0.25% (n = 190,000); AID 1776; in the data active = fluorescence above about 89;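 also: glutathione beads carrying GST-tagged Bcl family fusion proteins plus one bare bead set; values are compound well signal with DMSO vehicle wells as background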
RGS16-Gao HTS: modulates binding between human RGS16 and Galphao. bead-based flow cytometry RGS16-Galphao binding, fluorescence; actives lie on both sides. binding response (% of control), % at 10 µM. actives 0.38% (n = 220,000). AID 1441;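 also: Galphao activated by GDP with aluminum fluoride before binding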
Target sequence (O15492 whole entry, looked up): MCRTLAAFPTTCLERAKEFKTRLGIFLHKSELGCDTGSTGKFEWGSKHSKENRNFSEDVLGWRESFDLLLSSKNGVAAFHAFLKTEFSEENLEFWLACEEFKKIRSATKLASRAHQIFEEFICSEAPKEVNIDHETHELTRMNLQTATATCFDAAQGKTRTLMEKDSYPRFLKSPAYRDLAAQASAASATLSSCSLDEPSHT
Target sequence (P09471 whole entry, looked up): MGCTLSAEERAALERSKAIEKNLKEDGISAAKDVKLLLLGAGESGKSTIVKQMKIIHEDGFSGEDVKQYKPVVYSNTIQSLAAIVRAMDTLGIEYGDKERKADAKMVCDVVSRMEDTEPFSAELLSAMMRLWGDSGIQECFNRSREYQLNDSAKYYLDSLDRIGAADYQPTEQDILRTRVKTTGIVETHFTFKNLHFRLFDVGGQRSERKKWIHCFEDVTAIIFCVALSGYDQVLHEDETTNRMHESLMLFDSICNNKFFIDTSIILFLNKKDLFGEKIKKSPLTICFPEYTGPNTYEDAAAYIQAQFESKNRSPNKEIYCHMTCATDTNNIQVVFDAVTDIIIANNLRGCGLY
RGS7-Gao: human RGS7-Galphao interaction regulation; actives 0.35% (n = 220,000); Multiplexed bead flow cytometry, RGS7-Galphao binding; actives lie on both sides; binding response (% of control), % at 10 µM; P09471; in the data active = binding response below about 49% or above about 150%; inconclusive = no clear call, values can overlap the other calls; inactive = in between;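 also: fluorescent Galphao held in activated GDP-AlF4 state binding bead-coupled RGS7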
Target sequence (P09471 whole entry, looked up): as above
RGS4-Gao reg: human RGS4-Galphao interaction regulation; P09471; Multiplexed bead flow cytometry, RGS4-Galphao binding; actives lie on both sides; binding response (% of control), % at 10 µM; actives 0.33% (n = 220,000); AID 1415; in the data active = binding response below about 49% or above about 150%; inactive = in between;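 also: fluorescent Galphao activated with aluminum fluoride binding bead-coupled RGS4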
RGS8-Gao reg: regulators of human RGS8-Galphao interaction; AID 1423; multiplexed bead flow cytometry, RGS8-Galphao binding; actives lie on both sides; response (percent of control binding), % at 10 µM; actives 0.34% (n = 220,000); P09471; in the data active = response below about 60% or above about 140%; inactive = in between;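 also: Galphao activated as the GDP aluminium fluoride complex binding bead-coupled RGS8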
RGS4-Gao HTS: modulates binding between human RGS4 and Galphao. shares compounds with RGS16-Gao HTS. RGS4–Galpha-o binding response, % at 10 µM. AID 1504. multiplexed bead flow cytometry, RGS–Galpha-o binding. actives 99% (n = 1,600);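 also: fluorescently labeled Galpha-o bound to GDP with aluminium fluoride binding biotinylated RGS beads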
Biotin-avidin: counter-screen: compounds disrupting biotin binding to avidin beads | shares compounds with RGS16-Gao HTS | streptavidin beads, fluorescein-biotin binding, flow cytometry | inhibition, % at 10 µM | 1,700 tested, under 10 active;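 active = inhibition above 50%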;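 also: median green fluorescence of gated singlet beads compared with DMSO control wells; 0% = DMSO wells and 100% = complete loss of bead fluorescence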
RGS8-Gao single: confirmation of regulators of human RGS8-Galphao interaction | shares compounds with RGS16-Gao HTS | bead-based flow cytometry RGS8-Galphao binding, fluorescence; actives lie on both sides | binding response (% of control), % at 10 µM | actives 3% (n = 1,700); in the data active = binding response below about 72% or above about 130%; inactive = in between;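 also: Galphao activated as GDP AlF4 complex before binding bead RGS8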
RGS7-Gao confirm: confirmation of regulators of human RGS7-Galphao interaction. shares compounds with RGS16-Gao HTS. bead-based flow cytometry RGS7-Galphao binding; actives lie on both sides. response (percent of control binding), % at 10 µM. actives 7.8% (n = 1,700). AID 1837; in the data active = response below about 75% or above about 130%; inactive = in between;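 also: fluorescent Galphao activated with GDP and aluminum fluoride binding bead-coupled RGS7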
RGS16-Gao single: RGS16-Galphao interaction regulation, single point confirmation. shares compounds with RGS16-Gao HTS. bead-based flow cytometry, RGS16-Galphao binding; actives lie on both sides. response (% of control binding), % at 10 µM. actives 4% (n = 1,700). AID 1838; in the data active = response below about 74% or above about 130%; inactive = in between;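 also: Galphao activated as the GDP aluminium fluoride complex binding bead-coupled RGS16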
RGS4-Gao confirm: confirmation of regulators of human RGS4-Galphao interaction. AID 1840. shares compounds with RGS16-Gao HTS. binding response (% of control), % at 10 µM. RGS4-Galphao binding, multiplexed bead flow cytometry; actives lie on both sides. actives 4% (n = 1,700); in the data active = binding response below about 74% or above about 130%; inactive = in between
RGS19-Gao single: confirmation of regulators of human RGS19-Galphao interaction; actives 5% (n = 1,700); shares compounds with RGS16-Gao HTS; bead-based flow cytometry RGS19-Galphao binding; actives lie on both sides; response (percent of control binding), % at 10 µM; in the data active = response below about 50% or above about 160%; inactive = in between;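 also: 100% = no compound control and 0% = blank background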
* hit, by the source's call; u = inconclusive; x = no result shown; [ ] = another dose, or the depositor's remark. Rows were chosen to be rich in hits. Some 1.2% of all compounds tested hit in one or more screens of this group. Unless noted, no rule for the calls is given here.

SMILES | Avidin bead fluor | GSH fluor | RGS16-Gao HTS | RGS7-Gao | RGS4-Gao reg | RGS8-Gao reg | RGS4-Gao HTS | Biotin-avidin | RGS8-Gao single | RGS7-Gao confirm | RGS16-Gao single | RGS4-Gao confirm | RGS19-Gao single
O=S(=O)(Oc1ccc(Cl)cc1)c1cccc2cccnc12 | 3 | x | 104.4 | u | 100.6 | 100.1 | x | x | x | x | x | x | x
COc1ccc(-c2nnn(CC(=O)N(CC3CCCO3)C(C(=O)NC(C)(C)C)c3ccco3)n2)cc1OC (configuration not stated) | 10 | 18 | 106.1 | 121.4 | 105.0 | 104.2 | x | x | x | x | x | x | x
C=CCn1c(=O)c2c(nc3n2CCS3)n(C)c1=O | 7 | 12 | 106.5 | 107.0 | 105.1 | 99.0 | x | x | x | x | x | x | x
CCc1ccc(C2CC(c3ccco3)=NN2S(C)(=O)=O)cc1 (configuration not stated) | x | 18 | x | x | x | x | x | -1.3 | 99.1 | 105.5 | 98.2 | 99.8 | 92.0
O=C(NCCN1CCN(Cc2ccc([N+](=O)[O-])cc2)CC1)C(=O)Nc1ccccc1 | 18 | 33 | 99.2 | 97.1 | 96.8 | 99.8 | x | x | x | x | x | x | x
Cc1ccc(-n2cccc2/C=C2/C(=N)N3C(=NC2=O)SN=C3S(C)(=O)=O)cc1Cl | 5 | 10 | 59.8 | 45.1* | 72.5 | 69.9 | 72.5* | x | x | x | x | x | x
COC(=O)c1cc(C(=O)Nc2ccc(C)cn2)cc([N+](=O)[O-])c1 | x | 17 | x | x | x | x | x | 0.9 | 101.5 | 74.6* | 89.8 | 88.2 | 51.3
O=C(Nc1cc(S(=O)(=O)N2CCCCC2)ccc1N1CCCCC1)C1CC1 | 16 | x | 100.7 | u | 100.4 | 98.8 | x | x | x | x | x | x | x
Cc1ccc(NC(=O)CO/N=C(\N)c2nonc2N)cc1C | 9 | 9 | 25.0* | 92.2 | 91.9 | 79.8 | 91.9* | -5.2 | 103.2 | 106.1 | 104.6 | 102.6 | 86.9
CC(NC(=O)Cc1cccs1)C(c1cccs1)N1CCOCC1 (configuration not stated) | 2 | 37 | 7.5* | 44.9* | 39.3* | 45.5* | x | 1.4 | 111.2 | 118.5 | 109.9 | 114.3 | 105.2
CCO[C@@H]1OC(C(=O)N2CCN(Cc3ccc4c(c3)OCO4)CC2)=C[C@H](c2cn(C(C)=O)c3ccccc23)[C@H]1CCCO | 7 | 19 | 123.1 | 167.3*[activator] | 136.9 | 107.3 | 136.9* | -0.8 | 105.1 | 103.6 | 109.3 | 104.6 | 111.5
COc1ccc(S(=O)(=O)Nc2cc(Sc3ncn[nH]3)c(O)c3ccccc23)cc1 | 2 | 28 | 11.2* | 77.1 | 72.5 | 61.0 | 72.5* | x | x | x | x | x | x
Cc1cc(C(=O)Oc2cccnc2)ccc1[N+](=O)[O-] | 1 | 8 | 24.8* | 104.5 | 90.8 | 75.9 | 90.8* | -0.6 | 103.5 | 107.2 | 103.7 | 102.5 | 100.2
O=C(CSc1ncn[nH]1)Nc1ccc(S(=O)(=O)N2CCCC2)cc1 | 4 | 39 | 103.1 | 104.8 | 101.5 | 101.1 | x | x | x | x | x | x | x
Cc1cc(C)c(C#N)c(SCC(=O)Nc2ccccc2C)n1 | 5 | 26 | 29.2 | 102.4 | 101.5 | 96.3 | x | x | x | x | x | x | x
Cc1ccc(C2=NN(S(=O)(=O)c3ccccc3)C(c3ccccc3O)C2)cc1 (configuration not stated) | 13 | 21 | 114.6 | 101.8 | 101.8 | 103.1 | x | x | x | x | x | x | x
Cc1ccc(-c2nn[nH]n2)cc1 | x | 19 | x | x | x | x | x | 2.7 | 92.0 | 91.0 | 92.7 | 95.1 | 71.0
O=C(NCc1ccccc1Cl)NCc1ccccc1Cl | 2 | x | 46.4 | u | 43.1* | 62.0 | x | -0.6 | 102.6 | 103.1 | 107.1 | 99.2 | 109.0
CCN1CCN(C(=S)c2ccc(OCC(=O)NCc3ccccc3)cc2)CC1 | 8 | 9 | 82.7 | 154.3*[activator] | 100.8 | 90.3 | 100.8* | 0.2 | 96.8 | 112.1 | 96.9 | 100.5 | 100.6
N#C/C(=C\c1ccccc1)C(=O)OCC(=O)N1CCCC1 | 8 | 15 | 102.6 | u | 103.6 | 101.3 | x | x | x | x | x | x | x
CCCc1cc(-n2ccnc2)n2c(nc3ccccc32)c1C#N | 84* | 150* | 192.0*[activator] | 151.3*[activator] | 162.5*[activator] | 118.6 | x | 6.6 | 101.0 | 118.6 | 110.2 | 110.8 | 138.3
Cc1cccc(C)c1-n1cccc1/C=C1/C(=N)N2C(=NC1=O)SN=C2S(C)(=O)=O | 9 | 12 | 99.3 | 102.5 | 103.8 | 104.3 | x | x | x | x | x | x | x
CC1(C)CCCC(C)(C)N1CC(O)COCCOc1ccc(Br)cc1 (configuration not stated) | 17 | 20 | 97.5 | 100.2 | 100.2 | 101.1 | x | x | x | x | x | x | x
CC1=NN(C(C#N)c2ccc([N+](=O)[O-])cc2)C(C)(C)C1 (configuration not stated) | 8 | x | 122.5 | u | 107.5 | 105.9 | x | x | x | x | x | x | x
O=C(CNC(=O)C1COc2ccccc2O1)N/N=C/c1ccc(O)cc1O (configuration not stated) | 4 | 4 | -1.7* | 61.0 | 61.8 | 56.1* | 61.8* | 0.5 | 102.6 | 103.1 | 103.0 | 102.7 | 87.9
O=C1CC(/C=C/c2ccncc2)=Nc2ccccc2N1 | 99* | 24 | 96.5 | 161.9*[activator] | 117.0 | 96.5 | 117.0* | -1.7 | 102.3 | 99.5 | 102.9 | 102.3 | 89.2
Cc1nn(-c2ccccc2)c(Cl)c1CN(C(=O)CCl)c1cccc2ccccc12 | 2 | 12 | 71.2 | 103.8 | 103.7 | 92.9 | x | x | x | x | x | x | x
Cc1ccc(S(=O)(=O)NC(=O)Nc2ncc3c(n2)CC(c2ccco2)CC3=O)cc1 (configuration not stated) | 2 | 8 | 13.9* | 77.0 | 78.6 | 62.9 | 78.6* | 0.2 | 101.9 | 106.6 | 102.4 | 102.8 | 92.8
CN(C)c1ncc(C2=C(Cl)C(=O)C(N3CCCC3)=C(Cl)C2=O)s1 | 1 | 3 | 30.5 | 41.1* | 67.0 | 46.9* | 67.0* | -3.5 | 41.3* | 22.4* | 35.2* | 71.9* | -9.7*
